{
  "source": "PubChem BioAssay (NCATS)",
  "data": [
    {"biological_target": "Catechol O-methyltransferase (Homo sapiens) (UniProt P21964)", "sequence (P21964 whole entry, looked up)": "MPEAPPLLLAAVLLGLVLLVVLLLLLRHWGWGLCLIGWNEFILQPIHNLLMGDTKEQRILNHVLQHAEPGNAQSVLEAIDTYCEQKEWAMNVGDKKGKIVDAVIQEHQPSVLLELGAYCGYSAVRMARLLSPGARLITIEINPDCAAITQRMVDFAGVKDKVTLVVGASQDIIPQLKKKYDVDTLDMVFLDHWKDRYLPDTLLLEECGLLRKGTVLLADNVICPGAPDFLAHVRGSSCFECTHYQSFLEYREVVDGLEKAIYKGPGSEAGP", "experiment": "Confirmatory Screen for Target Class Profiling of Small Molecule Inhibitors of Methyltransferases (AID 1745852)", "conditions": "MTase-Glo luminescence, SAH detection, recombinant enzyme; measured here: COMT max response; stronger effect = lower value", "units": {"activity": "%"}, "values": [
      {"smiles": "CC1=C(C(=O)OCc2ccccc2)C(c2ccc(-c3ccccc3)cc2)NC(=O)N1CCCCCC(=O)O", "note": "(configuration not stated)", "activity": -3.43},
      {"smiles": "C=C1C(=O)OC2C1CCC(=C)C1CC(OC(C)=O)C(=C)C12", "note": "(configuration not stated)", "activity": -65.1},
      {"smiles": "CC(C)=CCC(O)/C(C)=C/CO[C@@H]1O[C@H](CO)[C@@H](O)[C@H](O)[C@H]1O", "note": "(some centres not stated)", "activity": -52},
      {"smiles": "C=C[C@H]1[C@H](O[C@@H]2O[C@H](CO)[C@@H](O)[C@H](O)[C@H]2O)OC=C(C(=O)OC)[C@H]1C/C=C(/C=O)[C@@H]1C(C(=O)OC)=CO[C@@H](O[C@@H]2O[C@H](CO)[C@@H](O)[C@H](O)[C@H]2O)[C@@H]1C=C", "activity": -65.2},
      {"smiles": "CC1CCC2(CO)C(C(=O)O)=CCCC2C1(C)CCc1ccoc1", "note": "(configuration not stated)", "activity": -92.5},
      {"smiles": "Cc1cc(O)c(-c2ccc([C@@H](C)CN(C)C)cc2)c2c1[nH]c(=O)c1sccc12", "activity": -22.7},
      {"smiles": "CN(C)C/C=C/C(=O)Nc1cccc(C(=O)Nc2cccc(Nc3ncc(Cl)c(-c4c[nH]c5ccccc45)n3)c2)c1", "activity": -3.58},
      {"smiles": "Cc1cc(=O)oc2c(C=O)c(O)ccc12", "activity": -6.39},
      {"smiles": "CC/C=C\\CCO[C@@H]1O[C@H](CO)[C@@H](O)[C@H](O)[C@H]1O", "activity": -74.1},
      {"smiles": "O=C(/C=C/c1ccccc1)OC[C@]12O[C@H]1[C@@H](O)[C@@H]1C=CO[C@@H](O[C@@H]3O[C@H](CO)[C@@H](O)[C@H](O)[C@H]3O)[C@@H]12", "activity": -55.2},
      {"smiles": "Cc1ccc([N+](=O)[O-])cc1S(=O)(=O)N(C)/N=C/c1cnc2ccc(Br)cn12", "activity": -16.2},
      {"smiles": "C=C1C(=O)OC2/C=C(\\CO)CC/C=C(\\C=O)CC(OC(=O)CC(C)C)C12", "note": "(configuration not stated)", "activity": -71}
    ]}
  ]
}
